KKLEB cytotox = reduces viability of KKLEB cystic fibrosis airway cells; 360,000 compounds, 0.36% hits; activity change (cytotoxicity), % at 5 µM; KKLEB CF airway cells viability, ATPlite luminescence, overnight; hits give low values; cells stimulated with P. aeruginosa culture filtrate; AID 602141;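 active = corrected activity change at or below -50% at 5 µM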
Shn3 inh set2 = reduces Shn3 3'UTR luciferase signal in osteoblasts. 360,000 compounds, 0.52% hits. inhibition, % at 12.5 µM. Clone20 osteoblast Shn3 3'UTR firefly luciferase, 24 h. AID 588674;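 active = mean inhibition of at least 75% with every replicate also reaching 75%; inconclusive = mean inhibition at least 75% but some replicate below; inactive = mean inhibition below 75%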
HIF-2a inh = HIF-2a inhibition. 786-0 RCC cells HIF-2a reporter, luciferase luminescence, overnight. inhibition, % at 18.8 µM. 360,000 compounds, 0.72% hits. AID 624352;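 active = inhibition of the luminescence signal of 40% or more relative to plate controls, in a single-dose primary screen at 18.75 µM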
Peg3 prom inh = inhibitors of Peg3 promoter | HeLa PEG-Prom luciferase reporter, luminescence, overnight | inhibition, % at 20 µM | 360,000 compounds, 1.7% hits;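 active = inhibition of at least 50% at 20 µM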
EBV LMP1 NFkB = reduces LMP1-driven NF-kappaB luciferase signal; AID 504558; inhibition, % at 12.5 µM; 350,000 compounds, 0.69% hits; LMP1-induced NF-kappaB luciferase reporter cells, luminescence; in the data active = inhibition above about 41%; inconclusive = no clear call, values can overlap the other calls
CF NFkB inh = cystic fibrosis NF-kB activation inhibition. AID 588850. 360,000 compounds, 0.86% hits. KKLEB NF-kB-GFP reporter, PAF-induced, GFP fluorescence overnight. inhibition, % at 5 µM;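 active = at least 50% inhibition at 5 µM, scaled per plate between neutral and stimulator controls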;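 note: PAF is a Pseudomonas aeruginosa culture filtrate used as stimulus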
Numbers stand for hits. Shown are actives, neighbours in structure and some others; about 2.9% of the full set was active somewhere.

`O=C(O)c1ccc(NS(=O)(=O)c2ccc3c(c2)C(=O)c2ccccc2C3=O)cc1` gave KKLEB cytotox inactive, Shn3 inh set2 inactive, HIF-2a inh inactive, Peg3 prom inh inactive, EBV LMP1 NFkB inactive and CF NFkB inh inactive.
Screening CN(C)CCCNC(=O)c1ccccn1 returned KKLEB cytotox inactive, Shn3 inh set2 inactive, HIF-2a inh inactive, Peg3 prom inh inactive, EBV LMP1 NFkB inactive and CF NFkB inh inactive.
Screening OCCN1CCN(C(=S)Nc2ccccc2)CC1 returned KKLEB cytotox inactive, Shn3 inh set2 inactive, HIF-2a inh inactive, Peg3 prom inh inactive, EBV LMP1 NFkB inactive and CF NFkB inh inactive.
Screening CCN1CCC(O)(/C=C/c2ccc(C(C)C)cc2)C(C(=O)/C=C/c2ccc(C(C)C)cc2)C1 (centres undefined) returned KKLEB cytotox inactive, Shn3 inh set2 inactive, HIF-2a inh inactive, Peg3 prom inh 104, EBV LMP1 NFkB inactive and CF NFkB inh inactive.
For O=C(COc1ccccc1-c1ccccc1)N/N=C/c1ccc2ccccc2c1 the results were KKLEB cytotox inactive, Shn3 inh set2 inactive, HIF-2a inh inactive, Peg3 prom inh inactive, EBV LMP1 NFkB inactive and CF NFkB inh 62.4.
Screening CCOC(=O)C1CCN(c2ccccc2CN2CCN(c3ccccc3OCC)CC2)CC1 returned KKLEB cytotox inactive, Shn3 inh set2 inactive, HIF-2a inh inactive, Peg3 prom inh 92, EBV LMP1 NFkB inactive and CF NFkB inh inactive.
`O=C(CSc1nnc2ncccn12)Nc1cccc2ccccc12` gave KKLEB cytotox inactive, Shn3 inh set2 inactive, HIF-2a inh inactive, Peg3 prom inh inactive, EBV LMP1 NFkB inactive and CF NFkB inh inactive.
Screening Cc1nn(C)c(=O)n1N(C)c1ncc(C(F)(F)F)cc1Cl returned KKLEB cytotox inactive, Shn3 inh set2 inactive, HIF-2a inh inactive, Peg3 prom inh 67, EBV LMP1 NFkB inactive and CF NFkB inh inactive.
Screening CN(CC(=O)Nc1ccccc1Cl)C(=O)c1cccc(S(=O)(=O)N2CCN(c3ccccc3)CC2)c1 returned KKLEB cytotox inactive, Shn3 inh set2 87, HIF-2a inh inactive, Peg3 prom inh inactive, EBV LMP1 NFkB inactive and CF NFkB inh inactive.
Screening CC(C)C(=O)Nc1ccc(C(=O)N/N=C/c2cc(Br)cc(Br)c2O)cc1 returned KKLEB cytotox inactive, Shn3 inh set2 inactive, HIF-2a inh inactive, Peg3 prom inh 58, EBV LMP1 NFkB 44 and CF NFkB inh inactive.
CCCC(=O)N1CCCC1(C)C(=O)Nc1ccc(OC(F)F)cc1 (centres undefined) was read as KKLEB cytotox inactive, Shn3 inh set2 inactive, HIF-2a inh inactive, Peg3 prom inh inactive and CF NFkB inh inactive.
For CC1CCN(CCCNC(=O)c2ccc3c(=O)n(Cc4ccc(Cl)cc4)c(=S)[nH]c3c2)CC1 the results were KKLEB cytotox inactive, Shn3 inh set2 inactive, HIF-2a inh inactive, Peg3 prom inh 113.8, EBV LMP1 NFkB inactive and CF NFkB inh inactive.
For CCOc1cc2[nH]c(=S)n(Cc3ccc(C(=O)NCCCN4CCOCC4)cc3)c(=O)c2cc1OCC the results were KKLEB cytotox inactive, Shn3 inh set2 inactive, HIF-2a inh inactive, Peg3 prom inh inactive, EBV LMP1 NFkB inactive and CF NFkB inh inactive.
`Cc1ccc(C)c(N2CCN(S(=O)(=O)c3ccc4c(c3)CCN4C(=O)CCC(=O)O)CC2)c1` gave KKLEB cytotox inactive, Shn3 inh set2 inactive, HIF-2a inh inactive, Peg3 prom inh inactive, EBV LMP1 NFkB 85.5 and CF NFkB inh inactive.
For C[C@H](O)[C@H](O)[C@H]1CNc2nc(N)[nH]c(=O)c2N1 the results were KKLEB cytotox inactive, Shn3 inh set2 inactive, HIF-2a inh inactive, Peg3 prom inh inactive, EBV LMP1 NFkB inactive and CF NFkB inh inactive.
`Cc1ccc2cc(NC(=O)C3(C)CCN(C)C3)ccc2n1` (centres undefined) gave KKLEB cytotox inactive, Shn3 inh set2 inactive, HIF-2a inh inactive, Peg3 prom inh inactive and CF NFkB inh inactive.
Screening CN1CC(=O)N2Cc3[nH]c4ccccc4c3C[C@H]2C1=O returned KKLEB cytotox inactive, Shn3 inh set2 inactive, HIF-2a inh inactive, Peg3 prom inh inactive, EBV LMP1 NFkB inactive and CF NFkB inh inactive.
For CCC(C)n1c(C)nc2c(c1=O)c1nc3ccccc3nc1n2CCC1=CCCCC1 (centres undefined) the results were KKLEB cytotox inactive, Shn3 inh set2 inactive, HIF-2a inh inactive, Peg3 prom inh 76.6, EBV LMP1 NFkB inactive and CF NFkB inh inactive.
Screening CSc1ccccc1C(=O)N1CCCC(CCC(=O)NCc2ccc(F)c(F)c2)C1 (centres undefined) returned KKLEB cytotox inactive, Shn3 inh set2 inactive, HIF-2a inh inactive, Peg3 prom inh inactive, EBV LMP1 NFkB inactive and CF NFkB inh inactive.

Compound activity from PubChem.
